The term AC50 denotes the concentration at which the activity in the assay is half-maximal.

A short description of assay [1]: BSK_4H_Eotaxin3: BioMAP Diversity Plus: 4H Assay for Eotaxin 3 Biomarker Activity (AID 2283000; active = hit-call score of the fitted dose curve at least 0.9, where 1 is the maximum; inactive = score below 0.9;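 note: CCL26 protein level quantified by ELISA in parallel with SRB cytotoxicity check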). The note with it: primary human endothelial cells (HUVEC); actives raise or lower the signal. In outline: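 Eotaxin-3 (CCL26) levels were measured by ELISA in HUVEC primary cultures 24 h post-dosing. Gain or loss of signal was fitted in both directions, with DMSO serving as baseline and negative control.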

Read-out in assay [2]: Intercellular Adhesion Molecule 1 (ICAM1), ICAM1 (gene 3383)
The assay can be described thus: BSK_3C_ICAM1: BioMAP Diversity Plus: 3C Assay for Intercellular Adhesion Molecule 1 (ICAM1) Biomarker Activity (AID 2283003; active = hit-call score of the fitted dose curve at least 0.9, where 1 is the maximum; inactive = score below 0.9). The note with it: primary human endothelial cells (HUVEC); actives raise or lower the signal. In outline: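 ELISA readout of ICAM1 in human umbilical vein endothelial cells in the 3C system, taken 24 h post-dose. Gain or loss of signal versus DMSO was fitted in both directions, with SRB total-protein staining run in parallel.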

The nature of assay [3]: BSK_3C_Proliferation: Cell Proliferation Assessment in the BioMAP Diversity Plus: 3C Assay (AID 2283006; active = hit-call score of the fitted dose curve at least 0.9, where 1 is the maximum; inactive = score below 0.9). The note with it: primary human endothelial cells (HUVEC). In outline:
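Proliferation as total protein: sulforhodamine B (0.1%) stain of TCA-fixed subconfluent human umbilical vein endothelial cells, absorbance 560 nm, 48 h after dosing. Activity fitted in both directions against DMSO baseline.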

Read-out in assay [4]: E-selectin (Homo sapiens) (UniProt P16581)
Put plainly: BSK_3C_Eselectin: BioMAP Diversity Plus: 3C Assay for Eselectin Biomarker Activity (AID 2283015; active = hit-call score of the fitted dose curve at least 0.9, where 1 is the maximum; inactive = score below 0.9;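 note: cell surface E-selectin protein quantified by ELISA 24 h after dosing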). The note with it: primary human endothelial cells (HUVEC); actives raise or lower the signal. In short, it runs like this:
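Primary human umbilical vein endothelial cells (3C system), read 24 h after compound addition; E-selectin measured by ELISA. Bidirectional curve fitting against DMSO baseline; cytotoxicity by parallel SRB total-protein staining.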

Read-out in assay [5]: Interleukin-1 alpha (IL1a), IL1A (gene 3552)
Put plainly: BSK_BE3C_IL1a: BioMAP Diversity Plus: BE3C Assay for Interleukin-1 alpha (IL1a) Biomarker Activity (AID 2283016; active = hit-call score of the fitted dose curve at least 0.9, where 1 is the maximum; inactive = score below 0.9). The note with it: primary human bronchial epithelial cells; actives raise or lower the signal. In short, it runs like this: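 IL-1a measured by ELISA after 24 h treatment of human primary bronchial epithelial cells, with gain or loss of signal fitted versus DMSO. Parallel cultures stained with SRB gauge overt cytotoxicity.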

Read-out in assay [6]: Monocyte Chemoattractant Protein-1 (MCP1), CCL2 (gene 6347)
Put plainly: BSK_4H_MCP1: BioMAP Diversity Plus: 4H Assay for Monocyte Chemoattractant Protein-1 (MCP1) Biomarker Activity (AID 2283018; active = hit-call score of the fitted dose curve at least 0.9, where 1 is the maximum; inactive = score below 0.9). The note with it: primary human endothelial cells (HUVEC); actives raise or lower the signal. In short, it runs like this:
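ELISA of MCP-1 (CCL2) 24 h after chemical dosing of HUVEC in the BioMAP 4H system. Gain or loss versus DMSO fitted; parallel SRB staining (560 nm) tracked overt cytotoxicity.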

Read-out in assay [7]: Human Leukocyte Antigen - DR isotype (HLADR), HLA-DRA (gene 3122)
The assay can be described thus: BSK_3C_HLADR: BioMAP Diversity Plus: 3C Assay for Human Leukocyte Antigen - DR isotype (HLADR) Biomarker Activity (AID 2283019; active = hit-call score of the fitted dose curve at least 0.9, where 1 is the maximum; inactive = score below 0.9;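 note: ELISA of cell-surface HLA-DR on HUVEC 24 h after dosing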). The note with it: primary human endothelial cells (HUVEC); actives raise or lower the signal. In outline:
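HUVEC monoculture, HLA-DR measured by ELISA 24 h after chemical dosing. Fitted bidirectionally against DMSO baseline; parallel SRB staining assessed cytotoxicity, with 3C proliferation read by SRB at 48 h.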

Assay [8] deals with human Peroxisome Proliferator-activated Receptor alpha (PPARa), PPARA (gene 5465) (UniProt Q07869). Put plainly: ATG_PPARa_TRANS: Attagene TRANS-FACTORIAL HepG2 Assay for human Peroxisome Proliferator-activated Receptor alpha (PPARa) (AID 2283001).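 For AC50: potency for gain of reporter signal over DMSO so agonist or activator.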 In short, it runs like this: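 Reporter transcripts quantified by RT-PCR plus capillary electrophoresis after 24 h treatment, fitted upward relative to DMSO. Cells: human HepG2 transiently carrying multiple GAL4-UAS reporter units driven by NR-Gal4 chimeras.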
Sequence of human Peroxisome Proliferator-activated Receptor alpha (PPARa), PPARA (gene 5465) (Q07869 whole entry, looked up, the tested form may be a part): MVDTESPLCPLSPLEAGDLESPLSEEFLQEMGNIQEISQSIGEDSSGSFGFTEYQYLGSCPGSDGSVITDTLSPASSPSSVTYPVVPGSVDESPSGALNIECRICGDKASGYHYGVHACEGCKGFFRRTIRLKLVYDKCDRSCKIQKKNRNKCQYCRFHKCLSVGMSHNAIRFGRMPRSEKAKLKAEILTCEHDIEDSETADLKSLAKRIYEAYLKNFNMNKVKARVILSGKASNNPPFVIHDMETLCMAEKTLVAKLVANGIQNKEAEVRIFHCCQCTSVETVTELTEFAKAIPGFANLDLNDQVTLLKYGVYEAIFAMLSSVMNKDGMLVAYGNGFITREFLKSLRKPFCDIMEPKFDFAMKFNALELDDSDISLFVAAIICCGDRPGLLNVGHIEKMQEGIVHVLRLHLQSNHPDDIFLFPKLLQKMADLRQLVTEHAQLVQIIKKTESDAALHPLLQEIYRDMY

Assay [9] has as its target human Peroxisome Proliferator-activated Receptor delta (PPARd), PPARD (gene 5467) (UniProt Q03181). The assay can be described thus: ATG_PPARd_TRANS: Attagene TRANS-FACTORIAL HepG2 Assay for human Peroxisome Proliferator-activated Receptor delta (PPARd) (AID 2283002). In short, it runs like this:
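Read-out is induced reporter mRNA, quantified by RT-PCR with fluorescent labelling and capillary electrophoresis after 24 h dosing. Cells are HepG2 transiently carrying multiple GAL4-UAS reporter units driven by exogenous NR-GAL4 chimeras; DMSO serves as baseline.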

The target in assay [10] is Peroxisome proliferator-activated receptor gamma (Homo sapiens) (UniProt P37231). The assay can be described thus: ATG_PPARg_TRANS: Attagene TRANS-FACTORIAL HepG2 Assay for human Peroxisome Proliferator-activated Receptor-gamma (PPARg) (AID 2283007). In outline: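 After 24 h of chemical exposure, transfected HepG2 cells carrying PPARγ-Gal4 chimera reporter constructs are lysed for RNA. Reporter transcripts are measured by RT-PCR and capillary electrophoresis with fluorescent labelling, and gain of signal is fitted versus DMSO.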
Sequence of Peroxisome proliferator-activated receptor gamma (Homo sapiens) (P37231 whole entry, looked up, the tested form may be a part): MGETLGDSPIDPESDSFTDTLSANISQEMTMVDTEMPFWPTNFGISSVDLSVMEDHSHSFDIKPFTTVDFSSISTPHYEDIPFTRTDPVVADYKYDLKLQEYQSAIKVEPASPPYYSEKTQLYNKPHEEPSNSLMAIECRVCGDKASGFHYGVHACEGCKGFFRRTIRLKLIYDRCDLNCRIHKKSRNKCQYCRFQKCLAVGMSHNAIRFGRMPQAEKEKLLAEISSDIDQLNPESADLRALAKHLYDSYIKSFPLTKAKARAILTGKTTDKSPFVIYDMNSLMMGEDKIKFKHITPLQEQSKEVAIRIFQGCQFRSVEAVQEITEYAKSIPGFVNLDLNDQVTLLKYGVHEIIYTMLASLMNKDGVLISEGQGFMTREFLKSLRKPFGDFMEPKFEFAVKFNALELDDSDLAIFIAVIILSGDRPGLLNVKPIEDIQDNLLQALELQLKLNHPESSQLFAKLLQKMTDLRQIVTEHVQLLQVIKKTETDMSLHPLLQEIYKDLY

The target in assay [11] is Nuclear receptor subfamily 1 group I member 2 (Homo sapiens) (UniProt O75469). Put plainly: ATG_PXR_TRANS: Attagene TRANS-FACTORIAL HepG2 Assay for human Pregnane X Receptor (PXR) (AID 2283008). In outline:
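Trans-factorial format: exogenous NR-Gal4 fusion activity, not endogenous factor, in transfected human HepG2 liver cells. After 24 h dosing, RNA isolated, reverse-transcribed, amplified and resolved by capillary electrophoresis; induction scored versus DMSO.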

The target in assay [12] is human RAR-related Orphan Receptor gamma (RORg), RORC (gene 6097) (UniProt P51449). Put plainly: ATG_RORg_TRANS: Attagene TRANS-FACTORIAL HepG2 Assay for human RAR-related Orphan Receptor gamma (RORg) (AID 2283011). In short, it runs like this: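 HepG2 cells transiently transfected with GAL4-UAS reporter units and chimeric RORg-Gal4 construct; after 24 h chemical exposure, reporter mRNA measured by RT-PCR with fluorescent capillary electrophoresis, gain of signal fitted against DMSO.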
Sequence of human RAR-related Orphan Receptor gamma (RORg), RORC (gene 6097) (P51449 whole entry, looked up, the tested form may be a part): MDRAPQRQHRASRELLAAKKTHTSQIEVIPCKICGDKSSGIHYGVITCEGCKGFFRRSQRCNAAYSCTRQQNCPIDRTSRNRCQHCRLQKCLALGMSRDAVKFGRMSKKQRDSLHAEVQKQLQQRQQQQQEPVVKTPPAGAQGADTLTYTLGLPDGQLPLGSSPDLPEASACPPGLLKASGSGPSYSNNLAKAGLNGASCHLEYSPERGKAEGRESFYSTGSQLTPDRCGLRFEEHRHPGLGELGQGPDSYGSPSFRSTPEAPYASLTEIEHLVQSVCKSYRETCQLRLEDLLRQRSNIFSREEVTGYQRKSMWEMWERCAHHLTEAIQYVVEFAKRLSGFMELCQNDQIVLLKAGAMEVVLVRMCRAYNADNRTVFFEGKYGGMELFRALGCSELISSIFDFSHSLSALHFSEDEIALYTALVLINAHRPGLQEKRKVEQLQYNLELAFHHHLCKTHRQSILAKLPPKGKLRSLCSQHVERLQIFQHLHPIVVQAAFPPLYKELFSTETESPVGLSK

Assay [13] has as its target human Thyroid Receptor alpha (THRa1), THRA (gene 7067) (UniProt P10827). Put plainly: ATG_THRa1_TRANS: Attagene TRANS-FACTORIAL HepG2 Assay for human Thyroid Receptor alpha (THRa1) (AID 2283014). In outline: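 HepG2 cells transiently transfected with chimeric NR-Gal4 and GAL4-UAS reporter units, dosed 24 h. Reporter mRNA quantified by RT-PCR, fluorescent labeling, HpaI digestion and capillary electrophoresis; gain-of-signal fit versus DMSO.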

The target in assay [14] is Retinoic acid receptor RXR-alpha (Homo sapiens) (UniProt P19793). Put plainly: ATG_RXRa_TRANS: Attagene TRANS-FACTORIAL HepG2 Assay for human Retinoid X Receptor alpha (RXRa) (AID 2283012). In short, it runs like this:
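TRANS format reporting activity of exogenous RXRa-Gal4 chimera in transiently transfected HepG2, 24 h exposure. Reporter transcripts quantified by RT-PCR with capillary electrophoresis, with gain of signal scored relative to DMSO.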

For assay [15], the target named is human Retinoid X Receptor beta (RXRb), RXRB (gene 6257) (UniProt P28702). Put plainly: ATG_RXRb_TRANS: Attagene TRANS-FACTORIAL HepG2 Assay for human Retinoid X Receptor beta (RXRb) (AID 2283013). In outline:
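Readout is reporter transcript induction after 24 h dosing. It is measured by RT-PCR of total RNA followed by fluorescent capillary electrophoresis. HepG2 liver cells carry transfected multiple reporter units driven by an exogenous RXRb-Gal4 fusion; activity is relative to DMSO.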

Assay [16] concerns the target human Retinoic Acid Receptor gamma (RARg), RARG (gene 5916) (UniProt P13631). Put plainly: ATG_RARg_TRANS: Attagene TRANS-FACTORIAL HepG2 Assay for human Retinoic Acid Receptor gamma (RARg) (AID 2283009).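 For AC50: AC50 is for reporter induction above DMSO meaning RARg activation.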 In outline: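 Transactivation of exogenous RARg-Gal4 fusion measured as reporter transcript induction after 24 h in transfected HepG2 cells. RNA reverse-transcribed, amplified, fluorescently labeled and resolved by capillary electrophoresis; increase relative to DMSO.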

Assay [17] concerns the target human Retinoic Acid Receptor beta (RARb), RARB (gene 5915) (UniProt P10826). The assay can be described thus: ATG_RARb_TRANS: Attagene TRANS-FACTORIAL HepG2 Assay for human Retinoic Acid Receptor beta (AID 2283004). In outline:
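HepG2 cells were transiently transfected with GAL4-UAS reporter units that report activity of exogenous chimeric NR-Gal4 proteins, then exposed to compound for 24 h. Reporter mRNA was quantified by RT-PCR with capillary electrophoresis fluorescence, as gain of signal over DMSO.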

Assay [18] has as its target Retinoic acid receptor alpha (Homo sapiens) (UniProt P10276). Put plainly: ATG_RARa_TRANS: Attagene TRANS-FACTORIAL HepG2 Assay for human Retinoic Acid Receptor alpha (RARa) (AID 2283005). In short, it runs like this: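 Reporter transcripts, measured by RT-PCR with fluorescent labeling and capillary electrophoresis after 24 h dosing, reflect activity of an exogenous human RARa–GAL4 fusion in transiently transfected HepG2. Fitted for increase relative to DMSO.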

The target in assay [19] is human RAR-related Orphan Receptor beta (RORb), RORB (gene 6096) (UniProt Q92753). The assay can be described thus: ATG_RORb_TRANS: Attagene TRANS-FACTORIAL HepG2 Assay for human RAR-related Orphan Receptor beta (RORb) (AID 2283010). In outline:
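Read-out is reporter mRNA induction, quantified by RT-PCR with fluorescent capillary electrophoresis, 24 h post-dose in transiently transfected HepG2 expressing exogenous NR-Gal4 chimera. Activity fitted upward versus DMSO.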

Records with an inconclusive call do not appear. The source made the active and inactive calls. Rule for the calls, unless noted: active = hit-call score of the fitted dose curve at least 0.9, where 1 is the maximum; inconclusive = response in the unintended direction; inactive = score below 0.9.

Sequence of human Thyroid Receptor alpha (THRa1), THRA (gene 7067) (P10827 whole entry, looked up, the tested form may be a part): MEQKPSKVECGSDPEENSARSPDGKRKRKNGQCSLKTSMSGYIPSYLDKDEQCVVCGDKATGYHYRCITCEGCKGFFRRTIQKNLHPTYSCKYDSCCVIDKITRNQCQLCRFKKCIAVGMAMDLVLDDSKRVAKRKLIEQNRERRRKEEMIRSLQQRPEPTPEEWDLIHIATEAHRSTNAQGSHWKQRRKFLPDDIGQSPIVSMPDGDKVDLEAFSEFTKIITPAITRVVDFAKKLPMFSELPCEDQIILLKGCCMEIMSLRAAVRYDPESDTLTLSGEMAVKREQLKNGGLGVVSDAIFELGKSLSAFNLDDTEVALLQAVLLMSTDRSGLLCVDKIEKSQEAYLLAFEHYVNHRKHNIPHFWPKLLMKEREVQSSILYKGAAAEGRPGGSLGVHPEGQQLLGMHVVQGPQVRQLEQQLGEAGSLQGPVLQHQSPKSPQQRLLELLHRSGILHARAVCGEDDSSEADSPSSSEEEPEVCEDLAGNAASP
Sequence of human Peroxisome Proliferator-activated Receptor delta (PPARd), PPARD (gene 5467) (Q03181 whole entry, looked up, the tested form may be a part): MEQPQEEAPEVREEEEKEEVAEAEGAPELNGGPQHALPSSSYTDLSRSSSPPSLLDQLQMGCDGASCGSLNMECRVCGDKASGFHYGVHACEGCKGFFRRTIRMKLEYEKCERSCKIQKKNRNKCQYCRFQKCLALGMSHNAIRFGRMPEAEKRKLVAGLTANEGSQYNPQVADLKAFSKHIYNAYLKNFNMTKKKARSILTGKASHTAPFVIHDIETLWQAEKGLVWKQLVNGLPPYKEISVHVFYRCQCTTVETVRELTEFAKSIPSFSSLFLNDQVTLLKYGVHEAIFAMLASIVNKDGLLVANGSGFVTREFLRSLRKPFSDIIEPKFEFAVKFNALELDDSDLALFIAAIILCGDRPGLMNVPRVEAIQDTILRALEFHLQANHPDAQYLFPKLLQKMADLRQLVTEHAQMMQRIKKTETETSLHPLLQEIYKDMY
Sequence of Nuclear receptor subfamily 1 group I member 2 (Homo sapiens) (O75469 whole entry, looked up, the tested form may be a part): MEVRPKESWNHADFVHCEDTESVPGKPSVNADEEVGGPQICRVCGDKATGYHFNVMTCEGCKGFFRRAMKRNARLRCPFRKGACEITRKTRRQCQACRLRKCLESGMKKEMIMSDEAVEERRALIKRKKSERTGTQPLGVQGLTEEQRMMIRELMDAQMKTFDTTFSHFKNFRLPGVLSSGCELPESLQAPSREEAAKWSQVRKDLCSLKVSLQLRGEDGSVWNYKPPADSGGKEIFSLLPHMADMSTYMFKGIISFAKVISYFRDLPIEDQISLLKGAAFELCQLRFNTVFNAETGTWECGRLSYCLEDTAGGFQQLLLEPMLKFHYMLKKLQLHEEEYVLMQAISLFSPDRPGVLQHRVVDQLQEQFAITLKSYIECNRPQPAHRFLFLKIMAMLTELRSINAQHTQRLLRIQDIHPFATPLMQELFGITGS
Sequence of human Retinoid X Receptor beta (RXRb), RXRB (gene 6257) (P28702 whole entry, looked up, the tested form may be a part): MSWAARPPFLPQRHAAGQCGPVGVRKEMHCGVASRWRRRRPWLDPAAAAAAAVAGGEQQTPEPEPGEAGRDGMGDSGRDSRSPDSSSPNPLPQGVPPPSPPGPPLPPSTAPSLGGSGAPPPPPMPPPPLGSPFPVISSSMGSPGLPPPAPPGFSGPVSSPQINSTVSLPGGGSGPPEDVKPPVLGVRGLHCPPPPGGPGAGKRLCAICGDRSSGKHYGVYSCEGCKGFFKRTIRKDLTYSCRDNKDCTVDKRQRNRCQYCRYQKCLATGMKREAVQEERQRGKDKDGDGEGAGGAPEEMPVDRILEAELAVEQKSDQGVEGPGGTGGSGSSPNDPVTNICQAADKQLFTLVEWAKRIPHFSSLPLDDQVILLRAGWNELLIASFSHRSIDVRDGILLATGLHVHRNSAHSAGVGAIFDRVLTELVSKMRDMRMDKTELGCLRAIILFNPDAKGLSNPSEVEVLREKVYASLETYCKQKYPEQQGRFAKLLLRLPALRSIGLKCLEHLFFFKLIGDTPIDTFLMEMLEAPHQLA
Sequence of Retinoic acid receptor RXR-alpha (Homo sapiens) (P19793 whole entry, looked up, the tested form may be a part): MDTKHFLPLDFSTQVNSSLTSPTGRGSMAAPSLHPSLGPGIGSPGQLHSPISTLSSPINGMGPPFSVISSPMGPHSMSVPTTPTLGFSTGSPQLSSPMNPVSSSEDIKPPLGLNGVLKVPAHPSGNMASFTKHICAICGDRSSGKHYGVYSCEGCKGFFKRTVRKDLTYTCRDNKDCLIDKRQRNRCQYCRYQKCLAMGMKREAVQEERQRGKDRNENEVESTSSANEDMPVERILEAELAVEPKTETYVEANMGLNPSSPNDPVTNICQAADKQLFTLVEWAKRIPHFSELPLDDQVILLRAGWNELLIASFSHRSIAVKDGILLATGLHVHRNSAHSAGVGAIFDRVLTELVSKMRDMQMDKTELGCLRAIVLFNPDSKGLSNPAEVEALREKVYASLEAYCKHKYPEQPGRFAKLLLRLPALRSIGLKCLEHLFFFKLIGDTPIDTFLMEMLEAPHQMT
Sequence of E-selectin (Homo sapiens) (P16581 whole entry, looked up): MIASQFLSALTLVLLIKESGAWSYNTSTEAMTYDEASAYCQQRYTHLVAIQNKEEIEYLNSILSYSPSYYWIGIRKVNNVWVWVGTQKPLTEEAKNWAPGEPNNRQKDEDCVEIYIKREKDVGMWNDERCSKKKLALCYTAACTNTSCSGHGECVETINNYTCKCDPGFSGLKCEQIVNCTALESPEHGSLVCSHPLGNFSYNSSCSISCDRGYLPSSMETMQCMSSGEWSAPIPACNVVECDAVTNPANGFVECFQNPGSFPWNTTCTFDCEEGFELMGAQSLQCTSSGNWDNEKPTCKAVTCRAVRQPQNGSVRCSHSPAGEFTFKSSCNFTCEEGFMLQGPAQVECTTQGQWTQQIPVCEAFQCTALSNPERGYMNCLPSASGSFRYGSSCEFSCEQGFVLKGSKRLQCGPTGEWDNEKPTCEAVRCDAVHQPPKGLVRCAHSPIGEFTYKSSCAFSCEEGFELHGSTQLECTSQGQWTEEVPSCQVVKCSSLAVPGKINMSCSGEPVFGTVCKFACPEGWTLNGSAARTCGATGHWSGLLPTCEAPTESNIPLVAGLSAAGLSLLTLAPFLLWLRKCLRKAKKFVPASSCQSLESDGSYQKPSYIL
Sequence of human Retinoic Acid Receptor gamma (RARg), RARG (gene 5916) (P13631 whole entry, looked up, the tested form may be a part): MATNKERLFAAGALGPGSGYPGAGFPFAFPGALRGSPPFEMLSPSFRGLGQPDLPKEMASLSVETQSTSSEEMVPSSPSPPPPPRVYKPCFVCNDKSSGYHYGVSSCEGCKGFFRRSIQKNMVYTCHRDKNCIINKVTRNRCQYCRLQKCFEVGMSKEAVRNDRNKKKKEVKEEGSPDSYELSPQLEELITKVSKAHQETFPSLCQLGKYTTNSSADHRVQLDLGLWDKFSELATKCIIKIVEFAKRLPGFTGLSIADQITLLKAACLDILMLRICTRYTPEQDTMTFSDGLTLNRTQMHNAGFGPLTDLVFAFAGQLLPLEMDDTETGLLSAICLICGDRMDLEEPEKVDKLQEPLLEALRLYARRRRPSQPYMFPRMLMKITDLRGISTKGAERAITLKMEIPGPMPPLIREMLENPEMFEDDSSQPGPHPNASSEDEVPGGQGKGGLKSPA

As for `O=C(O)C(F)(F)C(F)(F)C(F)(F)C(F)(F)C(F)(F)C(F)(F)C(F)(F)C(F)F`, the outcome in assay [1], in [2], in [3], in [4], in assay [5] and in [6] was inactive. Besides, the result in assay [7] was inactive.

Take `CCCCCCCCCCCCOCCOS(=O)(=O)O`: the concentration at half-maximal activity (AC50) in [8] is 9.73 µM (active); in [10], 18.7 µM (active). Also, the outcome in assay [9] and in assay [11] was inactive.

With `C=C(F)C(=O)OC(C(F)(F)F)C(F)(F)F`, the result in [1], in [2], in [3], in assay [4], in assay [5] and in assay [6] was inactive. For the same molecule, the outcome in assay [7] was inactive.

Take `CN(C)C(=O)Nc1ccccc1`: the molecule was classed as inactive in assay [8], in assay [9], in assay [10], in assay [11], in assay [12] and in [13].

In the case of `CCC(=O)OCC=Cc1ccccc1`, the result in assay [1], in [2], in assay [3], in [12], in [14] and in [15] was inactive. Further, the outcome in [4], in assay [5], in assay [6] and in assay [7] was inactive. Besides, in assay [11], the concentration at half-maximal activity (AC50) is 16.7 µM (active).

As for `COC(=O)C(C)Oc1ccc(Oc2ncc(C(F)(F)F)cc2Cl)cc1` (stereo not drawn), the molecule was called inactive in assay [8], in assay [9], in assay [14], in assay [15] and in assay [13]. The AC50 in assay [10] was 48.9 µM (active); in assay [11], 40.6 µM (active).

For `O=S(=O)(O)C(F)(F)C(F)(F)OC(F)(F)C(F)(F)F`, the result in assay [1], in [2], in assay [3], in assay [4], in assay [5] and in [6] was inactive. For the same molecule, the result in assay [7] was inactive.

Turning to `CCCCCCCCCCO[C@@H]1O[C@H](CO)[C@@H](O)[C@H](O)[C@H]1O`, the call in [8], in [9], in [10], in [11], in [16] and in [15] was inactive.

As for `CCOC(=O)CCCCCCCCC(=O)OCC`, the result in assay [1], in assay [2], in assay [3], in assay [10], in [15] and in [4] was inactive. For the same molecule, the outcome in assay [5], in assay [6] and in assay [7] was inactive.

For the molecule `CN1CCc2cccc3c2[C@H]1Cc1ccc(O)c(O)c1-3`, the call in [8], in [9], in assay [17], in assay [18], in assay [11] and in assay [14] was inactive. In assay [15], the molecule was classed as inactive. Further, the AC50 is 12 µM (active) in assay [10] and 0.775 µM (active) in assay [16].

Regarding `NC(N)=NC(N)=NCCc1ccccc1`, the result in assay [8], in assay [9], in assay [18], in assay [10], in assay [11] and in [16] was inactive. In addition, the outcome in assay [12] and in assay [13] was inactive.

Regarding `OCCCO`, the molecule was called inactive in assay [8], in assay [9], in [11], in [16], in assay [15] and in assay [13].

As to `C=C(C)C(=O)OCCC[Si](OC)(OC)OC`, the outcome in [8], in assay [17], in assay [11], in assay [12], in assay [14] and in assay [13] was inactive.

For the molecule `CCCCC/C=C\C=C\C(=O)OCC`, the molecule was called inactive in assay [8], in assay [9] and in assay [14]. In [11], the AC50 was 5.19 µM (active).

With `OCC=Cc1ccccc1`, the call in assay [8], in [9], in assay [11], in assay [12] and in assay [13] was inactive.

Consider `CC1=C(C=O)C(C)(C)CCC1`, for which the outcome in [8], in [10], in [19], in assay [12] and in assay [13] was inactive. The AC50 in assay [11] was 2.61 µM (active).

Values taken from PubChem BioAssay (EPA / NIEHS).
